Test [1] addresses Tumor necrosis factor receptor superfamily member 10B (Homo sapiens) (UniProt O14763). As to the kind of experiment: viability loss of caspase-8 NB7 cells with TRAIL – with/without TRAIL, luminescence panel, confirmation (AID 651596). The settings on record: NB7 neuroblastoma + caspase-8, TRAIL sensitization, NB7 Caspase-8, with TRAIL, mean of runs, at 10 µM, stronger effect = higher value.

Assay in test [2]: as above
The settings on record: NB7 neuroblastoma + caspase-8, without TRAIL, NB7 Caspase-8, without TRAIL, mean of runs, at 10 µM.

Tumor necrosis factor receptor superfamily member 10B (Homo sapiens), sequence (O14763 whole entry, looked up): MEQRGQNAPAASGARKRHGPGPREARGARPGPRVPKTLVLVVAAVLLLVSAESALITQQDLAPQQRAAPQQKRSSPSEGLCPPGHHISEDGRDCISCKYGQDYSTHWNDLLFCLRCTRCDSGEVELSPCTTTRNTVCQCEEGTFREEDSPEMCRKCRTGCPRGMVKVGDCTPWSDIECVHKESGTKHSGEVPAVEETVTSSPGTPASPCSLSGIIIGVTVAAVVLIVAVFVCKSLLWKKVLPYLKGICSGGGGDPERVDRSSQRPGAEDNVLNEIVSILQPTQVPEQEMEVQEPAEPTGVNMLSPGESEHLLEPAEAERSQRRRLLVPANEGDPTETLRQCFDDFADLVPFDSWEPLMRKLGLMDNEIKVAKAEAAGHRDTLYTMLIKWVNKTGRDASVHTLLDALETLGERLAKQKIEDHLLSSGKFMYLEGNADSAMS

Take `COc1ccc2[nH]c(-c3ccc(C)cc3)cc(=O)c2c1`: the activity in test [1] stood at 87.4%; in test [2], 87.8%.

`Cc1ccc(/C=N/Nc2ccc3ccccc3n2)o1`: the activity turned out to be 55.2% in test [1] and 45.1% in test [2].

Consider `Cc1ccccc1-c1nnc(-c2cccc3ccccc23)o1`, for which the results for the activity in test [1] and in test [2] were 47% and 32.4%, respectively.

`Cc1ccc2nc(-c3ccc(N)cc3)sc2c1`: the activity in test [1] turned out to be 83.2%; in test [2], 81.8%.

Turning to `CN1CCc2c(sc(NC(=O)c3ccc([N+](=O)[O-])o3)c2C(N)=O)C1`, the activity in test [1] is 9.5%; in test [2], 95.3%.

Regarding `O=C(Nc1ccc2[nH]ccc2c1)c1ccccc1`, the activity turned out to be 81.1% in test [1] and 75.3% in test [2].

For `Fc1ccc(-c2nc(-c3cnccn3)no2)c(Cl)c1`, the figures for the activity in test [1] and in test [2] were 59.1% and 58.1%, respectively.

As to `O=C(COC(=O)c1n[nH]c2ccccc12)NC(=O)NC12CC3CC(CC(C3)C1)C2`, the figures for the activity in test [1] and in test [2] were 51.5% and 57%, respectively.

`C/C(=N\NC(=O)c1ccccc1O)c1ccc(Br)s1`: the figures for the activity in test [1] and in test [2] were 57.8% and 69.5%, respectively.

Regarding `CCCCCCCCCCCCCCCC[N+](C)(C)CCl`, the activity in test [1] is 96%; in test [2], 94.3%.

With `Cc1ccc2nc(-c3ccc(NC(=O)COC(=O)c4ccco4)cc3)sc2c1`, the activity is 73.4% in test [1] and 74.6% in test [2].

Turning to `CN(C)c1ccc(Sc2ccc3nc(N)nc(N)c3c2)cc1`, the figures for the activity in test [1] and in test [2] were 62.9% and 73%, respectively.

As to `COc1ccc(N2Cc3ccccc3C2=O)cc1`, the results for the activity in test [1] and in test [2] were 67% and 62.5%, respectively.

As for `COc1ccc(OCC(=O)N/N=C(\C)c2cc3ccccc3o2)cc1`, the activity amounted to 62.8% in test [1] and 70.2% in test [2].

`Cc1nc2c(-c3ccc(F)cc3)cnn2c(N)c1-c1ccccc1`: the activity was determined as 88.4% in test [1] and 86.9% in test [2].

As to `CCOC(=O)c1c(C)oc2c(F)c(F)c(F)c(F)c2c1=O`, the activity in test [1] and in test [2] was 99.2% in each case.

With `CC(C)c1ccc(NC(=O)Nc2nc(C(N)COCc3ccccc3)cs2)cc1` (stereo not drawn), the activity in test [1] amounted to 47.9%; in test [2], 80.4%.

As to `Cc1ccnc(NC(=O)c2ccc(OCC3CCCO3)cc2)c1` (stereo not drawn), the activity is 94.4% in test [1] and 93.9% in test [2].

For the molecule `Cc1ccc2nc(-c3ccc(NC(=O)CCS(=O)(=O)c4ccccc4)cc3)sc2c1`, the activity in test [1] is 87.5%; in test [2], 86.9%.

In the case of `c1ccc2sc(NN=C3CCCCCC3)nc2c1`, the activity in test [1] came to 59.8%; in test [2], 46.7%.

For `CNS(=O)(=O)c1cccc(C(=O)OCC(=O)c2cc(C)n(CC3CCCO3)c2C)c1` (stereo not drawn), the activity in test [1] was determined as 77.7%; in test [2] it was 67%.

As for `CCOC(=O)C1=CCN(S(=O)(=O)c2ccccc2C)C1c1ccc(Cl)cc1` (stereo not drawn), the activity in test [1] is 10.1%; in test [2] it was -8.28%.

For the molecule `O=C(O)c1ccc(N/N=C/c2cc3cc4c(cc3nc2Cl)OCCO4)cc1`, the activity amounted to 96.3% in test [1] and 95.3% in test [2].

As to `Cn1cc([N+](=O)[O-])c(C(=O)Nc2nc(-c3ccc(Cl)cc3)cs2)n1`, the activity in test [1] is 97.3%; in test [2], 98.7%.

Turning to `Cc1ccc2nc(-c3ccc(NC(=O)COC(=O)c4cncc(Br)c4)cc3)sc2c1`, the activity was 60.7% in test [1] and 60.1% in test [2].

As for `O=C(NC(=S)Nc1ccc(Cl)cn1)c1cccs1`, the activity in test [1] is 79.4%; in test [2], 76.3%.

For the molecule `COc1ccc(C(=O)NCc2cn3cccc(C)c3n2)cc1OC`, the activity in test [1] amounted to 4.08%; in test [2] it was 3.77%.

With `C=C1CC2(CC(c3ccccc3)OC(c3ccccc3)C2)OC1=O` (stereo not drawn), the results for the activity in test [1] and in test [2] were 47% and 73.1%, respectively.

For `C=C(C)CSc1nnc2n(Cc3ccccc3)c(=O)c3c4c(sc3n12)CCC4`, the activity in test [1] was 90.4%; in test [2], 90%.

`c1ccc(CSc2ccc(-c3ccco3)nn2)cc1`: the activity in test [1] was determined as 57.6%; in test [2], 45.9%.

Turning to `C=CCOn1c(C)c(C(C)=O)c2c3no[n+]([O-])c3ccc21`, the figures for the activity in test [1] and in test [2] were 53.5% and 64.2%, respectively.

As to `Cc1ccc(Nc2nc(CSc3nnnn3C)cs2)cc1`, the values for the activity in test [1] and in test [2] were 23.2% and 8.93%, respectively.

For the molecule `CCCC(=O)N1CCN(c2ccc(NC(=O)c3cc4ccccc4o3)cc2Cl)CC1`, the activity was determined as 83% in test [1] and 58.6% in test [2].

Regarding `COc1ccc(C(=O)N/N=C/c2cccnc2)cc1`, the activity stood at 34.2% in test [1] and 40% in test [2].

`C=CCc1ccccc1OCC(=O)N/N=C/c1ccc(OC(C)=O)cc1OC(C)=O`: the activity in test [1] was -0.55%; in test [2], 27.2%.

As for `Cc1ccc(-c2nc(N/N=C/c3ccncc3)c3ccccc3n2)cc1`, the values for the activity in test [1] and in test [2] were 98% and 96.7%, respectively.

As for `O=C(N/N=C/c1cc(Br)cs1)c1ccc2c(c1)OCCO2`, the activity in test [1] was determined as 78.8%; in test [2], 77.9%.

As to `Cc1nn(-c2ccccc2)c(C)c1/C=N/NC(=O)c1cc(-c2ccc(Cl)s2)[nH]n1`, the activity in test [1] was 70.1%; in test [2] it was 72.8%.

Consider `O=C(/C=C/[C@H]1O[C@@H](n2cnc3c(NC(=O)c4ccccc4)ncnc32)[C@H](O)[C@@H]1O)NCC1CCCO1` (stereo partly drawn), for which the results for the activity in test [1] and in test [2] were -2.52% and -37%, respectively.

As for `O=C1C(=C(I)I)c2ccccc2-c2ccccc21`, the activity in test [1] was determined as 38%; in test [2] it was 99.6%.

For the molecule `O=C(Nc1nc2cc3c(cc2s1)OCCO3)c1ccc([N+](=O)[O-])o1`, the values for the activity in test [1] and in test [2] were 63.8% and 84.1%, respectively.

With `Cc1ccc(C(=O)N/N=C\c2ccc[nH]2)cc1[N+](=O)[O-]`, the activity in test [1] is 80.7%; in test [2], 79.4%.

On to `COc1ccc(NC(=O)c2cccc3c2C(=O)c2ccc(-c4ccc(F)cc4OCc4ccccc4)cc2S3(=O)=O)cc1`, for which the activity came to 20.6% in test [1] and 31.4% in test [2].

`Cc1ccsc1C(=O)Nc1nc2ccccc2[nH]1`: the activity in test [1] was 82%; in test [2], 85.7%.

Source of the values: PubChem BioAssay.
